The nature of experiment [1]: blockers of polyQ-driven CASP3 activation – cell-based (AID 1583). The note with it: polyglutamine-induced caspase-3 activation, cell assay; stronger effect = higher value;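 tested at 10 µM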.
Experiment [2] in a line: yeast 75Q aggregation reduction – 75Q-TubU reporter (AID 1593). To be noted: Yeast 75Q polyglutamine aggregation reporter.
Experiment [3] can be described thus: blockers of cytochrome c efflux from mitochondria – biochemical, purified mitochondria (AID 1603).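 Further: mouse liver mitochondria challenged with calcium chloride; signal normalized to the plate average as 100%.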 To be noted: stronger effect = lower value.
Experiment [4] can be described thus: P. berghei load reduction in hepatocytes – cell-based, HepG2, luciferase luminescence, HepG2 viability, primary screen (AID 624349; in the data active means parasite load remaining mostly below about 12%, no sharp cut-off; inactive means mostly above about 10%;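 further: 100% = mean of DMSO negative control wells on the same plate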). The note with it: P. berghei liver stage in HepG2, luciferase luminescence, concentration not given here; parasite load remaining: stronger effect = lower value; viability: measured here: HepG2 viability without parasites.
Experiment [5] is described as follows: EMT-state selective cytotoxicity in co-culture – imaging, PC-3E GFP, TEM4-18 mCherry, primary screen (AID 1345086).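 On all read-outs here: cells exposed to compound for 72 h before imaging.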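 On red/green cell ratio (normalised): normalised mesenchymal count divided by normalised epithelial count so high means epithelial killing.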 The note with it: PC-3E GFP / TEM4-18 mCherry co-culture, imaging cell counts, at 1 µM; for red/green cell ratio (normalised): actives lie on both sides, counts scaled to control wells, 1 = unselective.
Experiment [6] is described as follows: galactose survival enhancers in mitochondrial complex I cybrids – cell-based, galactose medium, ATP luminescence, primary screen (AID 1645843;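 active means z-score of at least 1.8 in each of two replicates, scored against plate mean and spread of sample wells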;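 further: positive z means more ATP and so rescue of galactose-driven cybrid death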). To be noted: complex I mutant cybrid cells, 72 h, stronger effect = higher value.
Setting [7] is: measured here: epithelial PC-3E GFP cell survival.
Setting [8] is: measured here: mesenchymal TEM4-18 mCherry cell survival.

Each structure is given as a SMILES string. Active and inactive are the calls of the source.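 How the source made its calls, unless noted: active means compounds killing one labelled cell type while sparing the other, by normalised counts and ratio limits, not self-fluorescent; inactive means the rest.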

In the case of `CC(=O)[C@@]1(O)CCC2C3C=C(Cl)C4=CC(=O)[C@@H]5CC5[C@]4(C)C3CC[C@@]21C` (some centres undefined), in experiment [1], the inhibition was found to be 39.2%. The score in experiment [2] amounted to 0.81. Also, the cytochrome c release ratio in experiment [3] came out at 1.45. Further, in experiment [4], the parasite load remaining is 143% (inactive) and the viability came out at 89.2%. The red/green cell ratio (normalised) in experiment [5] is 0.82 (inactive). The compound also registered a normalised cell number in experiment [5] (setting [7]) of 1.07. The compound further returned a normalised cell number in experiment [5] (setting [8]) of 0.88.
For the compound `Nc1ccn(C2O[C@H](CO)[C@@H](O)[C@H]2O)c(=O)n1` (some centres undefined), the inhibition in experiment [1] was determined as 22%. This compound also showed a score in experiment [2] of 1.09. The cytochrome c release ratio in experiment [3] was found to be 1.18. In addition, the red/green cell ratio (normalised) in experiment [5] is 1.13 (inactive). Moreover, the normalised cell number came to 1.06 in experiment [5] (setting [7]) and 1.19 in experiment [5] (setting [8]).
Consider `CC(=O)N[C@@H]1[C@@H](C(O)[C@H](O)CO)O[C@](O)(C(=O)O)C[C@@H]1O` (some centres undefined), for which the inhibition in experiment [1] is 7.5%. The compound further gave a score in experiment [2] of 1.07. In addition, in experiment [3], the cytochrome c release ratio came to 0.26. In addition, the red/green cell ratio (normalised) in experiment [5] is 0.94 (inactive). Besides, the values for the normalised cell number in experiment [5] (setting [7]) and in experiment [5] (setting [8]) were 1.19 and 1.12, respectively.
For the compound `CN[C@@H]1[C@@H](O)[C@@H](O[C@@H]2[C@@H](O)[C@H](O[C@H]3O[C@H]([C@@H](C)NC)CC[C@H]3N)[C@@H](N)C[C@H]2N)OC[C@]1(C)O`, the red/green cell ratio (normalised) in experiment [5] is 0.92 (inactive). In addition, the normalised cell number in experiment [5] (setting [7]) was 1.22; in experiment [5] (setting [8]), 1.13. For the same compound, the z-score in experiment [6] was 0 (inactive).
As for `CC(=O)O[C@@H]1CC2C(C)(C)C(=O)C=C[C@]2(C)C2CC[C@@]3(C)[C@H](c4ccoc4)OC(=O)[C@H]4O[C@]43[C@@]21C` (some centres undefined), in experiment [1], the inhibition was -6.23%. In addition, the score in experiment [2] was determined as 0.97. For the same compound, the cytochrome c release ratio in experiment [3] stood at 1.1. In addition, in experiment [4], the parasite load remaining was 2.66% (inactive) and the viability worked out at 98.4%. Besides, the red/green cell ratio (normalised) in experiment [5] is 1.12 (inactive). Further, the normalised cell number in experiment [5] (setting [7]) stood at 0.89. Moreover, the normalised cell number in experiment [5] (setting [8]) came to 0.99.
With `CC(=O)N1CCCC1C(=O)O` (centres undefined), in experiment [4], the parasite load remaining was 194% (inactive) and the viability worked out at 68.3%. For the same compound, the red/green cell ratio (normalised) in experiment [5] is 0.79 (inactive). Also, in experiment [5] (setting [7]), the normalised cell number is 1.3. Further, the normalised cell number in experiment [5] (setting [8]) worked out at 1.03.
`CC(=O)OCC(=O)[C@@]1(O)[C@H](C)CC2C3CCC4=CC(=O)C=C[C@]4(C)[C@@]3(F)[C@@H](O)C[C@@]21C` (some centres undefined): the inhibition in experiment [1] is 52.6%. For the same compound, in experiment [2], the score is 0.99. Besides, the cytochrome c release ratio in experiment [3] came to 1.17. Also, in experiment [4], the parasite load remaining was 140% (inactive) and the viability stood at 73.1%. The red/green cell ratio (normalised) in experiment [5] is 1.26 (inactive). The compound further came in with a normalised cell number in experiment [5] (setting [7]) of 1.37. Also, the normalised cell number in experiment [5] (setting [8]) stood at 1.74.
As to `CC(C)Oc1ccc2c(=O)cc(-c3ccccc3)oc2c1`, in experiment [1], the inhibition was 19.6%. The score in experiment [2] is 0.68. For the same compound, the cytochrome c release ratio in experiment [3] was determined as 0.9. In addition, the red/green cell ratio (normalised) in experiment [5] is 0.86 (inactive). The normalised cell number in experiment [5] (setting [7]) amounted to 1.15; in experiment [5] (setting [8]), 0.99.
Turning to `CCCCC(=O)O[C@]1(C(=O)CO)[C@@H](C)CC2C3CCC4=CC(=O)C=C[C@]4(C)[C@@]3(F)C(O)C[C@@]21C` (some centres undefined), in experiment [4], the parasite load remaining was 94.9% (inactive) and the viability amounted to 71%. In addition, the red/green cell ratio (normalised) in experiment [5] was 1.42 (inactive). This compound had a normalised cell number in experiment [5] (setting [7]) of 0.8. The normalised cell number in experiment [5] (setting [8]) came out at 1.14.
As for `CC(CCC(=O)O)[C@H]1CCC2C3CC[C@@H]4C[C@H](O)CC[C@]4(C)C3CC[C@@]21C` (some centres undefined), in experiment [4], the parasite load remaining is 32.1% (inactive) and the viability stood at 67.3%. Moreover, the red/green cell ratio (normalised) in experiment [5] was 0.99 (inactive). In experiment [5] (setting [7]), this compound returned a normalised cell number of 0.91. In experiment [5] (setting [8]), this compound registered a normalised cell number of 0.89.
Take `CC1(C)C2CC[C@]3(C)C(C(=O)C=C4[C@@H]5C[C@@](C)(C(=O)O)CC[C@]5(C)CC[C@]43C)[C@@]2(C)CC[C@@H]1O` (some centres undefined): the inhibition in experiment [1] is 22.2%. The compound further registered a score in experiment [2] of 2.09. The cytochrome c release ratio in experiment [3] came to 0.78. Also, in experiment [4], the parasite load remaining was 94.2% (inactive) and the viability stood at 71%. The red/green cell ratio (normalised) in experiment [5] is 0.98 (inactive). In experiment [5] (setting [7]), the normalised cell number came out at 0.92. The normalised cell number in experiment [5] (setting [8]) was found to be 0.89.

As usually defined, the inhibition is the drop in the measured response relative to a control, in per cent. As usually defined, the viability is a per cent measure of how many cells are alive, often set against a control.

Source of the values: PubChem BioAssay.
